Rab7 wt GTP bind – modulators of GTP binding to dog Rab7 wildtype GTPase. GST-Rab7 beads, fluorescent GTP binding, flow cytometry; actives lie on both sides; untreated = 100%, excess cold GTP = 0%. GTP binding activity (percent of control), % at 10 µM. 0.055% of 190,000 active. AID 758;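 active = fluorescent GTP binding to Rab7 beads changed by at least 20 points from the 100% baseline, either direction, mostly lower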;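 also: median green fluorescence of bound Bodipy-FL-GTP per Rab7 bead population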
HRas wt GTP – modulators of GTP binding to human HRas wildtype; P01112; GST-Ras wt beads, Bodipy-FL-GTP binding, flow cytometry; actives lie on both sides; GTP binding activity, % at 10 µM; 0.14% of 190,000 active; AID 759;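 active = GTP binding activity at least 20% away from the 100% baseline, either lowered as inhibitor or raised as activator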;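 also: 0% = unlabeled GTP competition control and 100% = no-compound control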
Target sequence (P01112 whole entry, looked up): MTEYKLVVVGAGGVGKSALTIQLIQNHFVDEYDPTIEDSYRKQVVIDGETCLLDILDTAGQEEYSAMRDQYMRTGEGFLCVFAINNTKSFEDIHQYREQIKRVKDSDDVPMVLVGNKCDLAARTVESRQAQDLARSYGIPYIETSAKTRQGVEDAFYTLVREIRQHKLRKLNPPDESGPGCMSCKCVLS
Cdc42 wt – modulators (inhibitors or activators) of GTP binding to human Cdc42 wildtype; 0.2% of 190,000 active; GST-Cdc42 beads, Bodipy-GTP binding, flow cytometry; actives lie on both sides; percent activity (GTP binding), % at 10 µM; P60953;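 active = percent activity GTP binding at least 20 points away from the 100% baseline, either down as inhibitor or up as activator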;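 also: median bead fluorescence of bound Bodipy-FL-GTP at 100 nM; 0% = excess unlabeled GTP control and 100% = no compound control; below 100% means less GTP binding so inhibitor and above means activator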
Target sequence (P60953 whole entry, looked up): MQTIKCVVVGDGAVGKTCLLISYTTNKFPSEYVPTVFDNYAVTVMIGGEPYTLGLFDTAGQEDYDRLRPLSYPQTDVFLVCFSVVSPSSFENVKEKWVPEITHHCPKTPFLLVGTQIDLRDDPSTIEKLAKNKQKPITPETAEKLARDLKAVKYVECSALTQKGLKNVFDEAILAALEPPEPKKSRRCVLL
Rab2A wt mod – changes GTP binding to wildtype dog Rab2A, up or down | P61105 | GST-Rab2 wt beads, Bodipy-GTP binding, flow cytometry | GTP binding activity, % at 10 µM | 0.19% of 190,000 active | AID 760;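 active = GTP binding activity at least 20 points away from 100%, either lowered or raised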;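 also: 0% = beads with excess unlabeled GTP and 100% = no-compound control corrected for plate trend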
Rac1 wt modul – human Rac1 wildtype GTP binding, inhibitors and activators; P63000; GST-Rac1 beads, fluorescent GTP binding, flow cytometry; actives lie on both sides; 0 = cold GTP competed, 100 = untreated; GTP binding activity (% of control), % at 10 µM; 0.27% of 190,000 active;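 active = GTP binding activity at least 20 points away from the 100% control level, either lower or higher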
Rac1 mut GTP – human Rac1 activated mutant GTP binding change | GST-Rac1 activated beads, fluorescent GTP binding, flow cytometry; actives lie on both sides; 100% means binding = to untreated wells | percent activity (GTP binding), % at 10 µM | 0.11% of 190,000 active;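 active = GTP binding at least 20 percentage points away from the 100% baseline, in either direction, so actives lie on both sides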
An asterisk follows results filed as active; [ ] = remark or other dose. The list is not random: actives were taken first. Their share in the collection is about 0.4%.

SMILES	Rab7 wt GTP bind	HRas wt GTP	Cdc42 wt	Rab2A wt mod	Rac1 wt modul	Rac1 mut GTP
CC1=C(C(=O)Nc2ccc(F)c(F)c2)C(c2cccs2)NC(=S)N1 (configuration not stated)	98.0	102.0	98.0	100.0	100.0	98.0
Cc1cc([N+](=O)[O-])ccc1N=Nc1c(N)[nH]n(-c2ccccc2)c1=O	99.0	91.0	88.0	90.0	78.0*	87.0
CCCN1CNC(=S)N(c2ccccc2C)C1	107.0	103.0	99.0	104.0	102.0	95.0
Cc1sc2nc3ccc(NCc4ccco4)nn3c(=O)c2c1C	18.0*	34.0*	28.0*	27.0*	22.0*	30.0*
Cc1ccc(C)c(/C=N/NC(=S)NC(C)C)c1	91.0	95.0	99.0	96.0	101.0	98.0
COc1cccc(Nc2c(F)c(F)c(F)c(F)c2C(=O)O)c1	113.0	113.0	123.0*[activator]	113.0	131.0*[activator]	116.0
O=C(O)/C=C/C(=O)Nc1cccnc1	20.0*	38.0*	31.0*	31.0*	34.0*	34.0*
CCOc1cc(NS(=O)(=O)c2ccc(Cl)cc2)c(OCC)cc1NC(=O)CC(C)C	99.0	99.0	100.0	99.0	101.0	100.0
Nc1c([N+](=O)[O-])cc(-c2cnc[nH]2)cc1[N+](=O)[O-]	94.0	78.0*	77.0*	77.0*	84.0	88.0
Cc1c(CN2CCc3c([nH]c4ccccc34)C2C2CCCCC2)cnn1C (configuration not stated)	97.0	98.0	98.0	95.0	97.0	94.0
CC1(C)CC2CC(C)(CN2C(=O)c2cccs2)C1 (configuration not stated)	100.0	100.0	133.0*[activator]	104.0	157.0*[activator]	113.0
CCOC(=O)c1c(NC(=O)CSc2nnc(Cc3ccccc3)o2)sc(C(C)=O)c1C	96.0	103.0	103.0	103.0	102.0	99.0
OC(COc1ccc2ccccc2c1)Cn1ccnc1 (configuration not stated)	97.0	98.0	98.0	97.0	98.0	96.0
COc1ccc2ccccc2c1/C=N/NC(=S)Nc1cc(S(=O)(=O)N2CCOCC2)ccc1N1CCOCC1	97.0	103.0	108.0	100.0	106.0	101.0
CCCSc1nc2c(cnn2-c2ccc(Cl)cc2)c(=O)[nH]1	92.0	94.0	93.0	92.0	91.0	94.0
CC12CCC(C(=O)NCCCN3CCOCC3)(OC1=O)C2(C)C (configuration not stated)	103.0	104.0	105.0	102.0	107.0	101.0
COc1cccc(N2CC(O)=C(c3ccccc3)C2=N)c1	91.0	90.0	91.0	92.0	91.0	90.0
CCC(=O)Nc1ccc(C(=O)CSc2nnc(-c3ccc(O)cc3)n2CC2CCCO2)cc1 (configuration not stated)	97.0	98.0	99.0	100.0	104.0	99.0
COc1ccc(NC(=O)CC2C(=O)N(c3cccc(OC)c3)C(=O)N2C(C)C)cc1 (configuration not stated)	107.0	97.0	100.0	96.0	99.0	95.0
S=C(Nc1ccc(Oc2ccc(NC(=S)NC3CCCCC3)cc2)cc1)NC1CCCCC1	98.0	101.0	104.0	101.0	106.0	99.0
O=C(O)CC/C(=C\c1ccc(N2CCOCC2)c([N+](=O)[O-])c1)c1nc2ccccc2s1	80.0	77.0*	71.0*	74.0*	82.0	72.0*
Cc1ccccc1NC(=O)C1CCCN(S(=O)(=O)c2cccc3cccnc23)C1 (configuration not stated)	101.0	100.0	98.0	97.0	103.0	100.0
CCC(/C=C1\Sc2ccc(OC)cc2N1CC)=C\c1sc2ccc(OC)cc2[n+]1CCCS(=O)(=O)[O-]	95.0	94.0	94.0	92.0	96.0	93.0
Cc1cc(C)nc(Nc2nc(=O)c3ccccc3s2)n1	104.0	110.0	135.0*[activator]	117.0	165.0*[activator]	114.0
CCN(CC)CCn1c(NCc2ccc3c(c2)OCO3)nc2ccccc21	107.0	100.0	101.0	100.0	100.0	95.0
SMILES	Rab7 wt GTP bind	HRas wt GTP	Cdc42 wt	Rab2A wt mod	Rac1 wt modul	Rac1 mut GTP
CCCC(=O)Nc1cccc(NC(=O)c2ccc3c(c2)OCCO3)c1	102.0	99.0	99.0	97.0	102.0	95.0
Cc1ccc(Nc2c(F)c(F)c(F)c(F)c2C(=O)O)cc1	119.0	117.0	128.0*[activator]	127.0*[activator]	141.0*[activator]	130.0*[activator]
COc1ccc(/C=N/n2c(N)c(S(=O)(=O)c3cccs3)c3nc4ccccc4nc32)cc1OC	75.0*	56.0*	61.0*	49.0*	57.0*	74.0*
O=c1[nH]c(N/N=C\c2ccc3c(c2)OCO3)nc2ccccc12	85.0	80.0*	78.0*	77.0*	67.0*	86.0
CC1=C(C(=O)Nc2ccccc2)C(c2ccncc2)n2nnnc2N1 (configuration not stated)	94.0	101.0	102.0	97.0	105.0	101.0
O=C(c1cccc(N2C(=O)C3C4C=CC(C4)C3C2=O)c1)N1CCCCCC1 (configuration not stated)	107.0	106.0	105.0	107.0	111.0	101.0
Cc1cccc(OCCCCc2c(C)n[nH]c2C)c1C	96.0	98.0	103.0	98.0	98.0	95.0
O=C(NC1CCCCC1)c1cc([N+](=O)[O-])[nH]n1	109.0	111.0	111.0	109.0	127.0*[activator]	108.0
Cc1sc2ncnc(Sc3ccccc3C(=O)O)c2c1C	122.0*[activator]	124.0*[activator]	137.0*[activator]	134.0*[activator]	145.0*[activator]	132.0*[activator]
COc1ccc(/C=N/NC(=S)Nc2cc(S(=O)(=O)N3CCOCC3)ccc2N2CCOCC2)cc1O	119.0	117.0	116.0	116.0	136.0*[activator]	114.0
Nc1nc2c(c(=O)[nH]1)C(c1cccc3ccccc13)C1=C(N2)c2ccccc2C1=O (configuration not stated)	91.0	83.0	79.0*	79.0*	74.0*	87.0
O=C1OC(c2ccc(F)cc2)=C/C1=C\c1ccc([N+](=O)[O-])o1	124.0*[activator]	112.0	115.0	118.0	113.0	103.0
O=C(O)COc1ccccc1/C=N/Nc1ccc(S(=O)(=O)Nc2ccc(Cl)cc2)cc1[N+](=O)[O-]	94.0	87.0	79.0*	84.0	84.0	80.0
COc1c(C)cccc1C(=O)NC(=S)Nc1ccc2c(c1)Cc1ccccc1-2	83.0	83.0	77.0*	75.0*	77.0*	74.0*
O=C(/C=N/O)NCCN1CCCCC1	95.0	97.0	98.0	97.0	100.0	96.0
Cc1ccc(/C=N/NC(=O)C2CCN(Cc3ccc(F)cc3Cl)CC2)o1	78.0*	99.0	104.0	100.0	102.0	101.0
N/C(=N\OC(=O)c1cccc(Br)c1)c1ccccc1	92.0	93.0	95.0	92.0	89.0	91.0
COCCCNc1c2c3c(cccc3[nH]c1=O)C(=O)c1ccccc1-2	87.0	84.0	86.0	82.0	84.0	90.0
CCCN(CC1CC1)C(=S)Nc1ccc(Oc2ccccc2)cc1	99.0	99.0	79.0*	99.0	102.0	101.0
Cc1cccc(-c2noc(CCC(=O)NCC3CCCO3)n2)c1 (configuration not stated)	100.0	99.0	100.0	101.0	101.0	99.0
COc1ccc(N(CC(=O)Nc2cccc(C)c2C)S(=O)(=O)c2c(C)n[nH]c2C)cc1	87.0	84.0	83.0	79.0*	81.0	88.0

Bioassay records: PubChem BioAssay, NMMLSC
